# Compound activity: PubChem BioAssay, National Center for Advancing Translational Sciences (NCATS)
# A selection: hits, their analogues and other compounds. The true share with any hit is near 2.3%.
# GLS inh – inhibitors of human glutaminase (GLS) | GLS enzymatic activity, qHTS titration | Potency, µM (series often up to 45.5 µM), without a hit: at the highest dose activity change, negative = inhibition, most hits filed as inhibitors | O94925 | AID 624170 | hit rate 0.21% among 410,000; also: % is scaled to controls: 0 for no effect and ±100 for the full control effect
#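 Human kidney-isoform GLS in 45 mM KH2PO4 pH 8.2, 0.02% Tween-20, with compound, started with 1mM L-Glutamine (added stock). Glutamate oxidase/HRP/Amplex red coupled fluorescence read at start and after 30 min at RT.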
# GLP1R inv ag – inverse agonists of human GLP-1 receptor; Potency, µM (titrated, usually from 38.3 µM), inactives show at the top dose activity change, negative = inhibition, most hits filed as inhibitors; HEK293 GLP-1R CRE-luciferase, luminescence, 24 h; GLP-1R form is constitutively active; AID 624417; hit rate 1.6% among 410,000; P43220; also: % is scaled to controls: 0 for no effect and ±100 for the full control effect; nearly all actives have a fitted effect of over 55% in size
#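 HEK293 cells stably co-expressing constitutively active GLP-1R and a cAMP-responsive luciferase reporter were seeded in DMEM with 10% Nu serum, given compounds after 12 h, and incubated 24 h at 37 deg C. Luminescence was then read.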
# GLP-1R agonist – GLP-1 receptor (human) agonism; P43220; HEK293 GLP-1R CRE-luciferase, luminescence, 4-6 h; cells express a hypersensitive GLP-1R form; Potency, µM (titrated, usually from 45.6 µM), for the others: at the highest dose activation, hits mostly activators; hit rate 0.007% among 380,000; AID 624172; also: % of control where 0% means no effect
# GRP78 ERSR act – ER stress response induction in glioma; U87-MG GRP78 promoter luciferase reporter, 16 h; Potency, µM, without a hit: top-dose activation, actives largely listed as activators; hit rate 0.02% among 420,000; also: series mostly up to about 76 µM; % of control where 0% means no effect; nearly all actives have a fitted effect of over 35% in size
#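 Stably transfected U87-MG human glioma cells carrying a GRP78-based luminescent sensor were seeded at 1000 cells/well, pin-dosed with compounds and incubated 16 h. Luciferase reagent was then added, and end-point luminescence was read after 10 min at room temperature.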
# 12-LOX inh – ALOX12 (human) lipoxygenase inhibition; hit rate 1.1% among 580,000; P18054; purified 12hLO, xylenol orange hydroperoxide absorbance; Potency, µM (series often up to 108 µM), for the others: at the top dose activity change, negative = inhibition, usual class: inhibitors; also: % is scaled to controls: 0 for no effect and ±100 for the full control effect
# Target sequence (P18054 whole entry, looked up): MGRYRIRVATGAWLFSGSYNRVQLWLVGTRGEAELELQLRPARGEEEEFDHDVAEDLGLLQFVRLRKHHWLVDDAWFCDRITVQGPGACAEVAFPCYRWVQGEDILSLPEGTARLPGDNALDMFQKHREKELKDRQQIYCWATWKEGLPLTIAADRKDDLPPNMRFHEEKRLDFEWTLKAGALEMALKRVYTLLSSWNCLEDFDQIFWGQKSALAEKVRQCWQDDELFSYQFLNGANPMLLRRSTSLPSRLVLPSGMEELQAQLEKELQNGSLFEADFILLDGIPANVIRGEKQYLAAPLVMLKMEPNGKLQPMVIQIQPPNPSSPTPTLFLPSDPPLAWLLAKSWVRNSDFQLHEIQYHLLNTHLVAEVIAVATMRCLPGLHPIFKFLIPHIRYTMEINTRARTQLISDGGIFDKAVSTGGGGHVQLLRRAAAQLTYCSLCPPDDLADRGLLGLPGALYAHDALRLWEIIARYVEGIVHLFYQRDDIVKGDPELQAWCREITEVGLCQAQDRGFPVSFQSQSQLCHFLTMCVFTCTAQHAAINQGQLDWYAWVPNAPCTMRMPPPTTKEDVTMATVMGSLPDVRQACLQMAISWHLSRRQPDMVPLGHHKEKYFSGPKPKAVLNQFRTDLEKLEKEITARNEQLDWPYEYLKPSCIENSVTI
#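 Purified human 12hLO (150 nM final) in 25 mM Hepes, 0.01% Triton X-100, pH 7.0 was preincubated 15 min at room temperature with compound. Then 40 uM arachidonic acid was added, 30 min. Hydroperoxide was read by Fe-XO absorbance ratio 573/405 nm.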
# PTHR1 ag – agonists of human PTHR1 parathyroid hormone receptor; AID 743266; Q03431; HEK293 GP2 PTHR1 cells, GloSensor cAMP luminescence, 1 h; Potency, µM (highest dose often 115 µM), for the others: at the top dose activation, hits mostly activators; hit rate 0.075% among 410,000; also: nearly all actives have a fitted effect of over 55% in size
#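 HEK-293-derived GP2 cells expressing PTHR1 and a GloSensor cAMP reporter, 3,000/well, plated overnight, given luciferin plus IBMX (each 0.5 mM as added) for 1 h at 37 °C, then compound for 1 h at 37 °C. Luminescence was read after 15 min at room temperature.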
# * hit, by the source's call; i = inactive; ? = inconclusive; / = no result shown; [ ] = another dose, or the depositor's remark. Calls follow the shape of the dose curve; as a rule, active = well fitted curve in the direction sought with a large enough effect; inconclusive = small, poorly fitted or top-dose-only effect, or another doubt; inactive = no such curve, though single readings can be large; an effect the other way counts as inactive or inconclusive. Potency is read from the fitted curve at half-maximal effect.
SMILES,GLS inh,GLP1R inv ag,GLP-1R agonist,GRP78 ERSR act,12-LOX inh,PTHR1 ag
CCOc1ccc(-c2cn3c(n2)sc2cc(C(=O)NCCCN(CC)CC)ccc23)cc1,3%,10µM*,/,-3%,?,-15%
O=C1C=C(Nc2ccccc2C(F)(F)F)CCC1,/,/,/,/,-23%,/
COc1ccccc1N1CCN(C(=O)c2ccccc2Oc2ccccc2)CC1,0%,8.9µM*,3%,-5%,223%,i
CC(CC(=O)Nc1cccc(O)c1)(C(=O)O)c1ccccc1 (configuration not stated),/,/,/,/,8%,/
O=C(CC1CCCC1)NCc1ccccn1,/,/,/,/,6%,/
COc1cc(CNC(=O)c2nccnc2N)ccc1OCc1ccncc1,/,/,/,/,-45%,/
N#CCCn1cc(/C=C2\NC(=S)N(c3ccccc3)C2=O)c(-c2ccc(-c3ccccc3)cc2)n1,-10%,7.9µM*,1%,11%,-23%,-1%
NC(=O)c1c(NC(=O)c2ccccc2C(=O)O)sc2c1CCCC2,-27%,4%,5%,-5%,-8%,-1%
CCOC(=O)/C=c1\s/c(=C(\C#N)C(=O)NC)n(-c2ccccc2)c1=O,5%,-43%,12%,-4%,-3%,-60%
CC1(C)Cc2c(c(N3CCOCC3)nc3snc(N)c23)CO1,11%,4µM*,-22%,-17%,68%,i
S=C(NCCc1ccc(Cl)cc1Cl)NC1CCCCC1,/,/,/,/,18µM*,/
Cc1ccccc1N=C(NOCc1ccccc1)c1nonc1N,1%,10µM*,-1%,-7%,?,i
CC(C)Sc1nc(N(CCO)CCO)c2sc3c(c2n1)COC(C)(C)C3,/,/,/,/,9%,/
NC1CCOCC1,/,/,/,/,10%,/
Cc1cccc(Nc2nc3c(s2)CCCC3)c1,-6%,?,4%,-2%,?,-33%
O=C(COc1cccnc1[N+](=O)[O-])c1ccc(Cl)s1,59%,42%,-1%,-2%,40µM*,-9%
CC(C)(C)C(Cn1ccnc1)NC(=O)c1cc(COc2ccc3c(c2)CCCC3)on1 (configuration not stated),/,/,/,/,102%,/
COc1ccc(CCNc2ncnc3c2cnn3-c2ccc(C)c(Cl)c2)cc1,-3%,5%,/,-5%,?,-8%
COc1ccc(CN2CCC(C(=O)NC(C)c3cccc4ccccc34)CC2)cc1 (configuration not stated),6%,-28%,5%,0%,/,-16%
O=C(NCCC1=CCCCC1)C1CCCN(S(=O)(=O)c2cccc3cccnc23)C1 (configuration not stated),5%,7.9µM*,1%,-4%,51%,-94%
COc1cccc(/C=N/NC(N)=S)c1OCc1cccc(Cl)c1,-3%,?,15%,-2%,35µM*,-18%
C=C(C)C1CCC(C)=C1CC/C(C)=N/NC(N)=O (configuration not stated),/,/,/,/,5%,/
Cc1ccn2c(NC3CCCC3)c(-c3ccncc3)nc2c1,5%,?,17%,-2%,-8%,i
Cc1ccc(-c2ccccc2)c(Oc2cccc(C#N)c2C#N)c1,/,/,/,/,-1%,/
Cc1cc(N2C(=O)C(O)=C(C(=O)c3cc4ccccc4o3)C2c2cccc(Cl)c2)no1 (configuration not stated),28%,?,-2%,-2%,?,-19%
SMILES,GLS inh,GLP1R inv ag,GLP-1R agonist,GRP78 ERSR act,12-LOX inh,PTHR1 ag
Cc1cc(NC(=O)CNc2cc(S(=O)(=O)N3CCOCC3)ccc2Oc2ccccc2)no1,/,/,/,/,38%,/
COc1ccc(C(=O)C(C)OC(=O)c2ccc3ccccc3n2)cc1 (configuration not stated),/,/,/,/,-2%,/
Nc1nnc(CC(=O)N/N=C/c2cccc([N+](=O)[O-])c2)s1,-7%,-17%,4%,-3%,-3%,-21%
CC(NC(=S)NC(=O)c1cccs1)c1ccccc1 (configuration not stated),-5%,?,29%,0%,25µM*,-31%
CC(C)(C)Cc1nnc(NC(=O)Cc2cccs2)s1,8%,-22%,3%,-3%,45µM*,-2%
O=C(Nc1cc(Cl)cc(Cl)c1)C(NCC1CCCO1)c1ccccc1 (configuration not stated),3%,5µM*,-4%,-3%,5%,i
CCC(C)[C@H](NC(=O)Nc1cc(OC)cc(OC)c1)C(=O)O (some centres not stated),/,/,/,/,-1%,/
CC(=O)N(C1=C(Cl)C(=O)c2ccccc2C1=O)C1CCCCC1,6.3µM*,?,-21%,-13%,1.8µM*,-16%
CC(=O)c1cccc(NC(=O)c2cc(-c3ccco3)nc3ccccc23)c1,3%,-33%,5%,3%,28µM*,-6%
O=C(CN1CCN(CC(=O)Nc2ccc(OCc3ccccc3)cc2)CC1)Nc1ccc(F)cc1,2%,8.9µM*,8%,-2%,19%,-26%
COc1cccc(NC(=O)CN(C)C(=O)c2cc(S(=O)(=O)N3CCCCC3)ccc2Cl)c1,-2%,-6%,-4%,-3%,?,-45%
O=C(Nc1ccccc1Cl)C1C2CCC3C(CCC21)C3(Cl)Cl (configuration not stated),11%,10%,7%,-2%,-10%,-8%
COc1ccc(CCNC(=O)Cc2c(C)c3ccc(O)c(C)c3oc2=O)cc1,/,/,/,/,-59%,/
COc1ccccc1C(=O)NCC(c1ccco1)N1CCc2ccccc21 (configuration not stated),4%,?,23%,-5%,?,-19%
Cc1ccc2c(c1)c1c(n2CC(O)CNC(C)(C)C)CCCC1 (configuration not stated),11%,10µM*,3%,1%,-28%,-16%
CC(NC(=O)c1ccco1)C12CC3CC(CC(C3)C1)C2 (configuration not stated),-10%,10µM*,-2%,-5%,11%,-49%
COc1cccc(NC(=O)c2ccc3nc(Cc4ccccc4)oc3c2)c1,0%,10µM*,/,1%,-24%,-25%
Cc1ccc(NC(=O)c2ccc(Cl)c(S(=O)(=O)N3CCCCCC3)c2)nc1,-10%,7.1µM*,14%,0%,-5%,-25%
CCOC(=O)c1c(C)oc(NC(=O)c2cc(-c3ccc(OC)cc3)on2)c1C#N,/,/,/,/,32%,/
O=C(Nc1ccc(Br)cc1Cl)c1cnccn1,?,2%,-15%,3%,32µM*,-14%[57.5 µM]
CCC1CCc2sc(C(=O)N(C)CC(=O)Nc3cccc(OC)c3)cc2C1 (configuration not stated),3%,?,-1%,-5%,199%,i
Cn1cc(C(=O)NC2(C)CCS(=O)(=O)C2)c2ccccc21 (configuration not stated),/,/,/,/,13µM*,/
Cc1nc2scc(C)n2c(=O)c1S(=O)(=O)Nc1cccc(C(F)(F)F)c1,1%,11µM*,/,-4%,-15%,-18%
Nc1nc(Cl)nc2c1ncn2C1CC(O)C(CO)O1 (configuration not stated),8%,5.6µM*,19%,-1%,1%,16%
